Data: PubChem BioAssay AID1347419 (Sanford-Burnham Center for Chemical Genomics, 2020)
Screen size: about 99,000 compounds; about 820 (0.83%) were called active. Only a selection was taken, and actives are over-represented in it overall. Values without a mark were called inactive.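 Rule for the calls: active = Z-score of -3 or lower, scaled per plate to the spread of control and sample wells; inactive = z-score above -3.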

Molecular target: Protein-tyrosine kinase 2-beta (Homo sapiens) (UniProt Q14289)
Sequence (Q14289 whole entry, looked up): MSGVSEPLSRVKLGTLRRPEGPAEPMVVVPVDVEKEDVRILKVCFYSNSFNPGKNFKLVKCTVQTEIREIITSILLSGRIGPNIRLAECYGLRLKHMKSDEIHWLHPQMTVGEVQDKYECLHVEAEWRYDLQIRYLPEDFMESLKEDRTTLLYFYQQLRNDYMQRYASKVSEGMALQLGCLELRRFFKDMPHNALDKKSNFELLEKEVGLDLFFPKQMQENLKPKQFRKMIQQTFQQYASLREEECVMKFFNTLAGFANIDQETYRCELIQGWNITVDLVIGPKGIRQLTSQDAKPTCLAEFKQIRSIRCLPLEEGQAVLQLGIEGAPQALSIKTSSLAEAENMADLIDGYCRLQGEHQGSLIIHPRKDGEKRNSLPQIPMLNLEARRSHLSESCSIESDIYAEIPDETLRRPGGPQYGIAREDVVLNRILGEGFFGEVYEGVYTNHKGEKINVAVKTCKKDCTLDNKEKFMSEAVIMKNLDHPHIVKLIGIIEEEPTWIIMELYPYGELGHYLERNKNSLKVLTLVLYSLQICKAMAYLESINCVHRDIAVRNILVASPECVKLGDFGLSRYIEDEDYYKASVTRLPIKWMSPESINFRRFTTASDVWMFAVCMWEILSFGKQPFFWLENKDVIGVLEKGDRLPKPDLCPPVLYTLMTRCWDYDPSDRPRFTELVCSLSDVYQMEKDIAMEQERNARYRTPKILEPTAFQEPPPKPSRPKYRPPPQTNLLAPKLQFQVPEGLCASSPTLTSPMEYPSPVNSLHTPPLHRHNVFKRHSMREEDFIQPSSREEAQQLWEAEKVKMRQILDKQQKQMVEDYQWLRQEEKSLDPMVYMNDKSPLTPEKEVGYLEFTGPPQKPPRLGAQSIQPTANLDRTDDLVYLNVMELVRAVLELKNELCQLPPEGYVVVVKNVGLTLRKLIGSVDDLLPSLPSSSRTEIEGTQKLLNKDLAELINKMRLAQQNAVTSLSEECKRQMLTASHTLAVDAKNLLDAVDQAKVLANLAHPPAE
Test: antagonists of Pyk2 self-association, primary screen, Q293 cells, FERM NanoBiT luminescence, HTS (AID 1347419);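 note: the deposit names both 25 µM and 10 µM; negative z-score means lost luminescence so less FERM oligomerization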
Set-up: dose or concentration left out as unconfirmed
Details: stronger effect = lower value

Row | SMILES | z-score
1 | Cc1ccc(NC(=O)Cn2cccc2C2=NC(c3ccccc3)CO2)c(C)c1 (stereo not drawn) | -0.85
2 | COc1ccc(S(=O)(=O)Nc2ccc(S(=O)(=O)N3CCCCC3)cc2)cc1OC | -1.09
3 | CCOC(=O)N/N=C/c1cn(Cc2ccccc2Cl)c2ccccc12 | -1.11
4 | COc1cccc(C(=O)Nc2cc3c(cc2Br)OCCCO3)c1 | 0.23
5 | Cn1c(=O)c2cn(-c3cccc4ccccc34)cc2n(C)c1=O | -3.24 (active)
6 | CCCCNC(=O)CCn1c(=O)c2ccccc2n(Cc2cc(C)ccc2C)c1=O | 1.04
7 | CC(=O)Oc1c(C(=O)c2nnc(C)o2)c(=O)n(Cc2ccccc2)c2ccccc12 | 0.7
8 | CC1(C)Cc2cccc(OCC(=O)N3CCN(c4ccc([N+](=O)[O-])cc4)CC3)c2O1 | -1.19
9 | CCOC(=O)CNC(=O)CSc1nnnn1-c1cc(C)ccc1C | -0.31
10 | Cc1cccc(C(=O)c2cccc(C)c2)c1 | 0.43
11 | Cc1cc(C)c2[nH]c(=O)c(C(c3nnnn3Cc3ccc4c(c3)OCO4)N3CCCC3)cc2c1 (stereo not drawn) | 0.33
12 | COc1cccc(-c2ccc(C#N)c(SCC(=O)NCCc3ccc(Cl)cc3)n2)c1 | -0.01
13 | CN(C)c1cc[n+](Cc2ccccc2)cc1 | 0.16
14 | CC(C)OCCCNc1ncnc2c1[nH]c1ccc(F)cc12 | -1.09
15 | CC1(c2cccc([N+](=O)[O-])c2)CC(C)(C)N(C(=O)c2ccccc2)c2ccccc21 (stereo not drawn) | -0.67
16 | O=S(=O)(NCCc1ccncc1)c1ccccc1 | 0.43
17 | CCOc1ccc(NC(=O)c2ccccc2NS(C)(=O)=O)cc1 | -0.27
18 | COc1ccc(C(=O)NNS(=O)(=O)c2ccc(C)cc2)cc1 | -0.21
19 | O=C(Nc1ccc2c(c1)OCCO2)c1ccncc1 | 0.87
20 | COC(=O)c1sccc1NC(=O)c1cc(OC)c(OC)c(OC)c1 | -0.79
21 | CC(C)Nc1nnc(SCC(=O)c2c[nH]c3ccccc23)s1 | 0.14
22 | COc1cc(C(=O)NC(=S)NCc2ccco2)cc(OC)c1OC | 0.39
23 | Cc1ccccc1-c1nnc(SCC(=O)NCc2ccc3c(c2)OCO3)n1C | 0.49
24 | Nc1nc(SCc2ccc([N+](=O)[O-])cc2)c2ncn(C3OC(CO)C(O)C3O)c2n1 (stereo not drawn) | 1.34

Row | SMILES | z-score
25 | C=CCOC(=O)C1=C(C)NC(C)=C(C(=O)OCC=C)C1c1cccs1 | -3.93 (active)
26 | CC1(C)C/C(=C(/C#N)C(N)=O)CCO1 | -3.62 (active)
27 | Cc1cc(C)cc(C(=O)NC(=S)Nc2ccc3[nH]c(=O)[nH]c3c2)c1 | 0.78
28 | O=C(Nc1ccc(-c2nnc(-c3ccccc3)o2)cc1)c1ccc(Br)o1 | 0.72
29 | Cc1ccc(-n2c(SCC(=O)NCc3ccc4c(c3)OCO4)nnc2-c2cccnc2)c(C)c1 | -4.03 (active)
30 | CCOc1ccc(/C=N/OCC(=O)NCc2cccs2)cc1 | 0.26
31 | C=CCNC(=O)c1ccccc1NC(=O)c1ccc(Cl)c(S(=O)(=O)Nc2cccc(C)c2C)c1 | -3.05 (active)
32 | COC(=O)c1c(NC(=O)CN2CCN(S(=O)(=O)c3ccccc3[N+](=O)[O-])CC2)sc2c1CCC(C)C2 (stereo not drawn) | 0.28
33 | Cc1cccc(N2CCN(C(=O)c3cccc(S(=O)(=O)N4CCc5ccccc5C4)c3)CC2C)c1 (stereo not drawn) | 0.72
34 | Cc1ccc(C(=O)Nc2ccc3c(c2)OCO3)cc1S(=O)(=O)N1CCCCC1 | -0.16
35 | Cc1ccc(C(=O)N2CC(=O)Nc3ccccc32)o1 | -0.11
36 | FC(F)(F)c1cc(-c2ccco2)nc(NCc2ccc(Cl)cc2)n1 | 0.02
37 | O=C(N/N=C/c1cccc([N+](=O)[O-])c1)C1CC(=O)N(c2ccc(Br)cc2)C1 (stereo not drawn) | 0.31
38 | CCc1ccc(NC(=O)c2ccc(Cn3cc([N+](=O)[O-])cn3)cc2)cc1 | -0.1
39 | O=c1c(-c2ccc3c(c2)OCCO3)c(C(F)(F)F)oc2cc(O)cc(O)c12 | -1.19
40 | CCn1c(/C=C/Nc2ccccc2)[n+](CC)c2ccc(C(=O)OCC(F)(F)F)cc21 | 1.39
41 | CC(CNc1ccc([N+](=O)[O-])c2cccnc12)Nc1c([N+](=O)[O-])cc(C(F)(F)F)cc1[N+](=O)[O-] (stereo not drawn) | -1.13
42 | COc1cc(C(=O)Nc2nccs2)cc(OC)c1OC | -2.06
43 | Cc1ccc(NC(=O)CC2C(=O)N(Cc3ccccc3)C(=S)N2NC(=O)c2cccc(F)c2)c(C)c1 (stereo not drawn) | -1.13
44 | Cc1cccc(Nc2ccccc2C(=O)NCc2ccco2)c1C | -0.62
45 | CC1=NN(Cc2ccccc2)C(=O)/C1=C/c1ccc(N(C)C)cc1 | -1.29
46 | CC(C)CN(C(=O)CN1CCN(S(=O)(=O)c2ccccc2)CC1)c1c(N)n(CC(C)C)c(=O)[nH]c1=O | 0.05
47 | COc1ccc(S(=O)(=O)N2CCCCC2)cc1Br | -0.87
48 | CCCc1nc2ccccc2c(C(=O)OCc2nnc(-c3cc(OC)c(OC)c(OC)c3)o2)c1CC | -3.12 (active)

Row | SMILES | z-score
49 | Cc1ccc(Nc2nnc(SCC(=O)c3cc4ccccc4o3)s2)cc1C | -0.02
50 | Cc1cccc(N2CCN(C(c3ccccc3)c3nnnn3CC3CCCO3)CC2)c1C (stereo not drawn) | -3.18 (active)
51 | CCCCC(=O)Nc1ccc2c(c1)OCCO2 | -0.26
52 | Cc1ccc(S(=O)(=O)NNC(=O)Nc2cccc3ccccc23)cc1 | -1.37
53 | N#C/C(=C\c1ccc(N2CCOCC2)o1)C(=O)N1CCOCC1 | 0.12
54 | O=C(/C=C/c1ccccc1)c1ccoc1 | 2.22
55 | CCCn1c(C)cc(C(=O)COC(=O)c2c(C)nn(-c3ccccc3)c2C)c1C | 1.05
56 | COc1ccc(N(CC(=O)N/N=C/c2cccs2)S(=O)(=O)c2ccc(OC)c(OC)c2)cc1 | -2.54
57 | Cc1nn(-c2ccccc2)c(C)c1/C=C/C(=O)OC(C)C(N)=O (stereo not drawn) | 0.82
58 | COc1ccc2[nH]cc(/C=C(/C#N)S(=O)(=O)c3ccccc3)c2c1 | -3.31 (active)
59 | N#CC1=C(N)N(c2ccccc2)C2=C(C(=O)CCC2)C1c1ccccc1 (stereo not drawn) | -0.02
60 | COc1ccc(-c2cn(-c3ccc(OC)cc3)c(=S)[nH]2)cc1 | 0.64
61 | N#Cc1c(N)nc2c3c(sc(=N)c2c1N)NC(=O)CC3c1ccccc1Cl (stereo not drawn) | -3.47 (active)
62 | N#CC(C(N)=O)=C1CCC2(CC1)OCCCCO2 | 0.83
63 | O=C(CN(c1ccc2c(c1)OCCO2)S(=O)(=O)c1ccccc1)Nc1ccc2c(c1)OCO2 | -3.19 (active)
64 | COc1ccc(Br)cc1CN(C)CC(=O)Nc1cc([N+](=O)[O-])ccc1OC | -1.86
65 | C/C(=N\N=C(N)N)c1ccc(Cl)cc1 | -0.37
66 | CC(=O)Cc1nsc(NC(=O)c2csc3c2CCCC3)n1 | -1.89
67 | CSc1nc(N)c(C#N)c(-c2ccccc2Cl)c1C#N | -2.52
68 | CNc1ccc(NC(C)=O)cc1[N+](=O)[O-] | -0.8
69 | O=C1c2ccccc2C2=Nc3ccccc3SC(c3ccccc3F)C12 (stereo not drawn) | -4.39 (active)
70 | OC(COCc1ccco1)CN1CCN(c2ccccc2)CC1 (stereo not drawn) | 1
71 | Cc1cccc(NC(=O)COc2ccccc2C)n1 | 0.47
72 | CCCCC(NS(=O)(=O)c1ccc(C)cc1)C(=O)Oc1ccc2c3c(c(=O)oc2c1)CCC3 (stereo not drawn) | -1.42

Row | SMILES | z-score
73 | COc1ccc(/C=N/N=C/c2c[nH]c(=O)c(C#N)c2Nc2ccccc2)cc1 | 0.79
74 | COc1ccc(-c2nn3c(-c4ccccc4)nnc3s2)cc1OC | -1.25
75 | CCc1ccc(C2N3CC4([N+](=O)[O-])CN2CC([N+](=O)[O-])(C3)C4(C)C)cc1 (stereo not drawn) | 0.28
76 | Cc1ccccc1NC(=O)c1ccccc1NS(=O)(=O)c1cccc2cccnc12 | -1.55
77 | COc1cc(C(=O)Nc2oc(-c3ccccc3)c(-c3ccccc3)c2C#N)cc(OC)c1OC | -3.42 (active)
78 | CCCc1nc2ccccc2c(C(=O)OCC(=O)c2ccc3c(c2)NC(=O)CO3)c1CC | -1.42
79 | Cc1nn(-c2ccccc2)c(C)c1C(=O)OCC(=O)NC(=O)NC1CCCCC1 | -3.49 (active)
80 | CCCN1C(=O)C(Cc2nc3ccccc3c(=O)n2-c2ccccc2)c2cc(C)ccc21 (stereo not drawn) | 0.19
81 | Cc1ccc(CNC(=O)COc2ccc3c(c2)CCC3)cc1 | 1.09
82 | COCCCNC(=O)CNC(=S)N(Cc1cc(OC)c(OC)c(OC)c1)C1CCCC1 | 0.81
83 | Cc1cc([N+](=O)[O-])ccc1NC1CCCC1 | 0.61
84 | COC(=O)C1=NNC2(c3ccc(C)cc3)C(=O)N(c3cccc(C)c3C)C(=O)C12 (stereo not drawn) | -0.49
85 | O=C(Nc1ccccc1N1CCN(C(=O)c2ccccc2)CC1)c1ccc2c(c1)OCO2 | -3.44 (active)
86 | Cc1nn(CC(=O)Nc2ccc(N(C)C)cc2)c(C)c1[N+](=O)[O-] | -0.87
87 | CCC(C)(C)n1nnnc1C(c1ccccc1OC)N1CCSCC1 (stereo not drawn) | -0.08
88 | Fc1ccccc1C(c1nnnn1Cc1ccc2c(c1)OCO2)N1CCN(Cc2ccccc2)CC1 (stereo not drawn) | -3.73 (active)
89 | Cc1cc(SCC(=O)c2ccccc2)nc(SCC(=O)c2ccccc2)n1 | -3.01 (active)
90 | COc1cccc(NC(=O)c2nn(C34CC5CC(CC(C5)C3)C4)cc2[N+](=O)[O-])c1 | -0.19
91 | COC(=O)N/N=C/c1cn(CCCOc2ccc(C)cc2)c2ccccc12 | -1.26
92 | O=C(NC(=S)NC1CCSC1=O)c1ccccc1F (stereo not drawn) | 2.45
93 | CCCn1nc(NS(=O)(=O)c2ccccc2)c2cc3cc(C)ccc3nc21 | -0.3
